Test results published in PubChem BioAssay.
A number with no mark means an inactive call.

system: not listed separately; assay: MM1S myeloma cell viability, profiling panel, resazurin fluorescence, basal, 24 h, PK04 Diversity Set (AID 1174); conditions: higher = more signal, called active from +8 up or from −8 down;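 further: MM1S multiple myeloma cell line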
Further: test concentration not given here.

Row | SMILES | z-score
1 | COC(=O)[C@@]1(Cc2ccc(OC)cc2)[C@H]2c3cc(C(=O)N4CCCC4)n(CCn4cc([N+](=O)[O-])nc4C)c3C[C@H]2CN1C(=O)c1ccccc1 | -1.72
2 | [N-]=[N+]=NCc1ccccc1[C@@H]1OC(c2ccc(OCCCO)cc2)=N[C@]1(Cc1ccccc1N=[N+]=[N-])C(=O)O | 0.589
3 | C=CCOC(=O)[C@H]1[C@@H]2C(=O)O[C@@H](c3ccccc3)[C@@H](c3ccccc3)N2[C@@H](c2ccc(OCCOC(=O)[C@H]3C[C@H]4C(=O)N[C@@H](CC(C)C)C(=O)N4[C@H]3c3ccc(O)cc3)cc2)[C@]12C(=O)Nc1ccccc12 | 0.407
4 | COc1ccc([Si](C)(C)[C@H]2[C@H](CC(=O)N3Cc4ccccc4C[C@H]3CO)O[C@@]3(C(=O)N(c4ccccc4)c4ccccc43)[C@@H]2C)cc1 | -2.45
5 | N#Cc1ccc(-c2cccc(=O)o2)cc1 | 0.141
6 | COCCOC(=O)N1C(=O)[C@@]2(c3ccccc31)[C@H](C(=O)N1CCN(c3ncccn3)CC1)[C@H]1C(=O)O[C@H](c3ccccc3)[C@H](c3ccccc3)N1[C@@H]2c1ccccc1OCCO | -0.684
7 | NC(=O)NCC#Cc1ccc2c(c1)[C@]1(C(=O)N2)[C@H](c2ccc(OCCO)cc2)N2[C@H](c3ccccc3)[C@H](c3ccccc3)OC(=O)[C@H]2[C@@H]1C(=O)O | 0.117
8 | COC(=O)[C@@]1(Cc2ccc(OC)cc2)[C@H]2c3cc(C(=O)N(C)C)[nH]c3C[C@H]2CN1C(=O)c1ccccc1 | -0.798

biological target: Dihydroorotate dehydrogenase (quinone), mitochondrial (Plasmodium falciparum (isolate 3D7)) (UniProt Q08210); assay: PfDHODH enzyme inhibitors, primary screen, biochemical, C-terminal His tag, absorbance 600 nm (AID 1175); conditions: DCIP absorbance 600 nm, higher = more signal, called active from +8 up or from −8 down;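 further: recombinant parasite enzyme with a five histidine tag at its C terminus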
Sequence (Q08210 whole entry, looked up): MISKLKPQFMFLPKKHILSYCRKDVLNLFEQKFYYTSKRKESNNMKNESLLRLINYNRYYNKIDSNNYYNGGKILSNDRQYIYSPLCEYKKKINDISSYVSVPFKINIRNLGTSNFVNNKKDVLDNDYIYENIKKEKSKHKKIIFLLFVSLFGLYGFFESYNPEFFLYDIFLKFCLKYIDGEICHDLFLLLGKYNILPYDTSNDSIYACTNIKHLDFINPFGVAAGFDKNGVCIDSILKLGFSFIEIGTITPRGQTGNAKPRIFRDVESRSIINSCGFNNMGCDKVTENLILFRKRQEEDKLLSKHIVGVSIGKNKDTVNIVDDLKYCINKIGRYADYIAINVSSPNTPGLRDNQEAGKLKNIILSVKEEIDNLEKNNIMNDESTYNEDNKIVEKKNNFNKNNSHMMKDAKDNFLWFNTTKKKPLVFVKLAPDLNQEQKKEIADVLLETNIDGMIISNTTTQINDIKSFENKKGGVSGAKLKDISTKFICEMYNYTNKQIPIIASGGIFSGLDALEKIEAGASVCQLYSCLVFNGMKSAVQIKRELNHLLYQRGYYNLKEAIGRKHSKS

Row | SMILES | composite z-score
9 | COc1cc(OC)c(C(O)C2C=CC3C(=O)N(c4ccccc4)C(=O)C3N2Nc2ccc(C(C)C)cc2)cc1Br (stereo not given) | 0.145
10 | CC(C)c1nc2cc(Br)ccc2c(=O)o1 | 0.374
11 | CN1C(=O)[C@@H]2[C@@H](CC(COc3ccccc3)=C3[C@@H](CCc4ccccc4)OB(O)C[C@@H]32)C1=O | -0.399
12 | O=C(NCCN1CCOCC1)[C@@H]1c2ccccc2C(=O)N(Cc2ccc(OC(F)(F)F)cc2)[C@H]1c1ccc(CO)cc1 | -0.0449
13 | CN(C)c1ccc(C(O)C2C=CC3C(=O)N(Cc4ccccc4)C(=O)C3N2n2cnnc2)cc1 (stereo not given) | -0.536
14 | CC(C)C(O)C1C=CC2C(=O)NC(=O)C2N1Nc1ccccn1 (stereo not given) | 0.48
15 | COc1ccc([Si](C)(C)[C@@H]2[C@@H](CC(=O)N3Cc4ccccc4C[C@H]3CO)O[C@]3(C(=O)N(Cc4ccc(N5CCOC5=O)cc4)c4ccccc43)[C@H]2C)cc1 | -0.836
16 | COCCOC(=O)N1C(=O)[C@@]2(c3cc(C#CCC(C(=O)OC)C(=O)OC)ccc31)[C@H](C(=O)Nc1nc3ccccc3s1)[C@H]1C(=O)O[C@H](c3ccccc3)[C@H](c3ccccc3)N1[C@@H]2c1ccc(O)cc1 | 0.863
17 | COc1cc(CO)cc(I)c1O[C@H]1C=C(C(=O)NCCO)C[C@@H](NC2CCCCCC2)[C@@H]1O | 1.11
18 | O=C(NC1CC1)[C@@H]1c2ccccc2C(=O)N(Cc2ccc(OC(F)(F)F)cc2)[C@H]1c1ccc(CO)cc1 | 0.347
19 | CCOC(=O)C1=CC[C@@H](c2ccc(OC)cc2)N(S(=O)(=O)c2ccc(C)cc2)[C@H]1CC | -1.04
20 | CC1CC/C=C\[C@H]2OC34C=CCN(C(C)(C)C)C(=O)[C@H]3N(CCCO)C(=O)[C@@H]4C2C(=O)O1 (stereo not given in full) | -0.555
21 | C=C(C)[C@@H]1CC=C(C(O)C2C=CC3C(=O)N(c4ccccc4)C(=O)C3N2Nc2ccc([N+](=O)[O-])cc2)CC1 (stereo not given in full) | 1
22 | C=CCOC(=O)[C@@H]1[C@H]2C(=O)O[C@H](c3ccccc3)[C@H](c3ccccc3)N2[C@H](c2ccc(OCCOC(=O)[C@H]3C[C@H]4C(=O)NCC(=O)N4[C@H]3c3cccc(OCCO)c3)cc2)[C@@]12C(=O)Nc1ccc(I)cc12 | 0.131
23 | COC(=O)[C@H](Cc1ccccc1)N1CC2=CCCC=C[C@@H]2[C@H]1[C@H](O)Cc1ccccc1 | -0.313
24 | CC(=O)OCC1C2CC[C@H]3C(OCc4ccc(F)cc4C(F)(F)F)OC[C@]4(C)[C@H]3C2=C(CN4C(=O)OC(C)(C)C)[C@H](C)C1COC(C)=O (stereo not given in full) | 0.182
25 | CC(=O)c1ccc(C(O)C2C=CC3C(=O)N(c4ccccc4)C(=O)C3N2Nc2ccc(C(C)C)cc2)cc1 (stereo not given) | 0.774
